Assay outcomes from PubChem.
An excerpt weighted towards active compounds, which were near 2.8% of everything screened.
HIF-2a block = HIF-2a reporter inhibitors, primary screen, luminescence, 786-0 RCC cells; 786-0 RCC cells HIF-2a reporter, luciferase luminescence, overnight; inhibition, % at 18.8 µM; 360,000 tested, 0.72% active; AID 624352, 2012;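 active = inhibition of the luminescence signal of 40% or more relative to plate controls, in a single-dose primary screen at 18.75 µM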
KKLEB tox = cytotoxicity in KKLEB CF airway cells, primary screen, cytotoxicity control for CF NF-kB inhibitor project, cell-based, uHTS, fluorescence assay plates | KKLEB CF airway cells viability, ATPlite luminescence, overnight; hits give low values; cells stimulated with P. aeruginosa culture filtrate | activity change (cytotoxicity), % at 5 µM | 360,000 tested, 0.36% active | AID 602141, 2011;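 active = corrected activity change at or below -50% at 5 µM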
Shn3 inh set2 = reduction of Shn3 3'UTR firefly luciferase signal, primary screen, Schnurri-3 inhibitor project, cell-based, Clone20 osteoblasts, set 2; 360,000 tested, 0.52% active; Clone20 osteoblast Shn3 3'UTR firefly luciferase, 24 h; inhibition, % at 12.5 µM; AID 588674, 2011;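 active = mean inhibition of at least 75% with every replicate also reaching 75%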;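 also: 0% = median of neutral control wells and 100% = pilot-screen positive control compound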
Peg3 promoter = Peg3 promoter-driven luciferase inhibitors, primary screen, cell-based, HeLa, luciferase luminescence. HeLa PEG-Prom luciferase reporter, overnight. inhibition, % at 20 µM. 360,000 tested, 1.7% active. AID 588405, 2011;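 active = inhibition of at least 50% at 20 µM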
TRPM1 prom inh = inhibitors of MITF-dependent TRPM1 promoter reporter, primary screen, cell-based, SK-MEL-5, single point, luciferase. SK-MEL-5 TRPM1 promoter luciferase, 24 h. inhibition, % at 12.5 µM. 330,000 tested, 0.83% active;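 active = mean inhibition across replicates of 60% or more, whatever share of single replicates reaches that level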
CF NFkB inh = inhibitors of PAF-induced NF-kB signaling, primary screen, cell-based, GFP fluorescence, uHTS | 360,000 tested, 0.86% active | KKLEB NF-kB-GFP reporter, GFP fluorescence overnight | inhibition, % at 5 µM;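 active = at least 50% inhibition at 5 µM, scaled per plate between neutral and stimulator controls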;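 also: PAF is a Pseudomonas aeruginosa culture filtrate used as stimulus; plate controls were PAF-stimulated DMSO wells for no effect and unstimulated DMSO wells for full effect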
Mdm2 MdmX conf = retested Mdm2-MdmX interaction blockers, confirmation, cell-based, luminescence, single concentration, set 2; shares compounds with HIF-2a block; SaOS-2 split-luciferase Mdm2/MdmX complementation; inhibition, % at 8 µM; 740 tested, 99% active;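 active = mean inhibition of the luminescence signal across two replicates at or above 26 percent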
Target sequence (O15151 whole entry, looked up): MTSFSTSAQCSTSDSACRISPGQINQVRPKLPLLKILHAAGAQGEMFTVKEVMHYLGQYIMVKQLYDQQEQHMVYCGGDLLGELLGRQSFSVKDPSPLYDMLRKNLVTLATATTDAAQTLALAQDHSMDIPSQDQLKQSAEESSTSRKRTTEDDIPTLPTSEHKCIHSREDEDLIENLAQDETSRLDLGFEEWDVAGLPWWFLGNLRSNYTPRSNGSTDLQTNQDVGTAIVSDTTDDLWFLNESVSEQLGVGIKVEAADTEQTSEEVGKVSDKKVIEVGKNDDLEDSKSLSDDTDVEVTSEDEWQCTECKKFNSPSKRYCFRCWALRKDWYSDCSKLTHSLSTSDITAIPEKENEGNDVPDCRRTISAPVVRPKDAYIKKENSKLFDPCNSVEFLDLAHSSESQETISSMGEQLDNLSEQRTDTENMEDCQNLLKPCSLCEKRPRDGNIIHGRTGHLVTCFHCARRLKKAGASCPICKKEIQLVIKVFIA
Target sequence (Q00987 whole entry, looked up): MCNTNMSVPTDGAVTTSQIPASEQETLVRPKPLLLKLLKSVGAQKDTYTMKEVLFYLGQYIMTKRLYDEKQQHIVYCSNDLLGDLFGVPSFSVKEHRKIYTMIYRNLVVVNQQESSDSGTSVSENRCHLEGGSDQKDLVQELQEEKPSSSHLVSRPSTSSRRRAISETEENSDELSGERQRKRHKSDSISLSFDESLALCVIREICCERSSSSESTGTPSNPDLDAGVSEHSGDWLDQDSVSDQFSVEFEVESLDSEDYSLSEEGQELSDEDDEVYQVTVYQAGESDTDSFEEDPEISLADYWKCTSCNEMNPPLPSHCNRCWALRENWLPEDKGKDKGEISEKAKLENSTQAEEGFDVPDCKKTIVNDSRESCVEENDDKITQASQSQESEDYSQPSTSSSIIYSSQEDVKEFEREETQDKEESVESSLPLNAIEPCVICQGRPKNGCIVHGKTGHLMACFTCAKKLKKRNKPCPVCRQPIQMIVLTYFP
HIF-2a conf = HIF-2a reporter inhibitor retest, confirmation, luminescence, 786-0 RCC cells; 1,800 tested, 56% active; inhibition, % at 18.8 µM; shares compounds with HIF-2a block; HIF-2a luciferase reporter luminescence, overnight;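 active = mean inhibition across four replicates of at least 40 percent at the single tested concentration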
HIF-1a counter = HIF-1a luciferase reporter signal reduction – MiaPaCa-2 cells, single concentration, counter-screen for HIF-2a inhibitor project, confirmation. shares compounds with HIF-2a block. MiaPaCa-2 HIF-1a luciferase reporter, desferoxamine, overnight. inhibition, % at 18.8 µM. 1,800 tested, 72% active. AID 651589, 2012;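 active = mean inhibition of the reporter signal across four replicates at the single tested dose of 50% or more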
An asterisk follows results filed as active; u = inconclusive; x = not tested or not shown.

SMILES	HIF-2a block	KKLEB tox	Shn3 inh set2	Peg3 promoter	TRPM1 prom inh	CF NFkB inh	HIF-2a conf	HIF-1a counter	others
CC1(NC(=O)/C=C/c2nc3ccccc3s2)CCS(=O)(=O)C1 (stereo not drawn)	-36	-22	-15	-9	x	23	x	x
O=C(O)CCSCC(=O)c1ccc2c(c1)OCCO2	57*	2	3	-24	14	20	64*	45
COc1ccccc1C=CC(=O)C=Cc1ccccc1OC	70*	-4	52	99*	74*	-179	55*	100*
Cn1cc(/C=C/c2cc[n+](C)cc2)c2cc(F)ccc21	12	12	9	19	38	-79	x	x
CCn1c(/C=C/N(C(C)=O)c2ccccc2)[n+](CCCS(=O)(=O)[O-])c2cc(Cl)c(Cl)cc21	8	5	-12	-12	17	0	x	x
COc1ccc(N(C(=O)CCl)C(C(=O)NCCc2ccccc2)c2cccs2)cc1Cl (stereo not drawn)	95*	-104*	u	102*	86*	89*	99*	103*
COc1ccc(C(=O)Nc2sc(C)c(C)c2CN2CC(C)OC(C)C2)cc1 (stereo not drawn)	-84	-6	-19	-77	-1	-7	x	x
COCCN(CC(=O)NC1CCCCC1)C(=O)/C=C/C(=O)c1ccc(OC)cc1O	92*	5	98*	97*	94*	26	99*	103*
Cc1ccc(-c2csc3ncnc(Sc4nnc(CN5CCCCCC5=O)o4)c23)cc1	94*	9	7	106*	85*	93*	100*	104*
C#CC(=O)N(c1cc(OC)ccc1OC)C(C(=O)NC1CCCC1)c1cccs1 (stereo not drawn)	92*	-97*	90*	107*	x	97*	99*	105*	Mdm2 MdmX conf=103*
O=C1/C(=C/c2cccnc2)SC(=S)N1N1CCOCC1	8	9	-7	-4	16	-6	x	x
COc1ccc(CN(CCN)C2CC(C)N(C)CC2C)cc1 (stereo not drawn)	-2	6	-15	-14	-14	8	x	x
O=S(=O)(/C=C/C=C/S(=O)(=O)c1ccccc1)c1ccccc1	95*	-42	98*	100*	111*	92*	96*	105*
O=C1C(=C(I)I)c2ccccc2-c2ccccc21	93*	-100*	98*	104*	99*	82*	96*	103*
CC(=O)N(C)/C=C1\Sc2ccccc2C1=O	-10	-10	1	-1	-1	8	x	x
CCOc1ccccc1C(=O)N(Cc1ccc(C)o1)C1CCS(=O)(=O)C1 (stereo not drawn)	8	9	-19	2	1	-8	x	x
COc1ccc(N2CCN(CCNC(=O)c3ccc4c(c3)[nH]c(=S)n3c5ccccc5nc43)CC2)cc1	31	-1	-8	84*	15	-10	x	x	Mdm2 MdmX conf=99*
NCCN1C(=O)S/C(=C\c2ccc3c(c2)OCO3)C1=O	86*	11	63	-8	u	-14	95*	67*
Cn1cc(Br)c(C(=O)NNC(=O)Nc2ccccc2C(F)(F)F)n1	12	-1	-5	1	0	10	x	x
COCCNC(=O)C(OC(=O)CC1Sc2ccccc2NC1=O)c1ccccc1 (stereo not drawn)	-8	1	7	-19	-8	6	x	x
COc1ccc(-c2coc3c(C(=O)Nc4cccnc4)cccc23)c(C)c1	-67	-16	63	-39	x	19	x	x
FC(F)(F)c1cnc(NNC(=S)Nc2ccc(Cl)cc2)c(Cl)c1	48*	-23	18	37	50	44	52*	38
CCOC(=O)c1cc(-c2ccccc2)nc2c(O)cccc12	-40	3	24	-1	-3	-1	x	x
CCc1ccc(-c2cn3nc(C)c(C)nc3n2)cc1	66*	-9	78	71*	77*	-4	91*	84*
CC(C)(C)C(=O)NC(=S)NNC(=O)c1sc2ccccc2c1Cl	78*	-66*	91*	78*	80*	71*	35	100*
SMILES	HIF-2a block	KKLEB tox	Shn3 inh set2	Peg3 promoter	TRPM1 prom inh	CF NFkB inh	HIF-2a conf	HIF-1a counter	others
CC(C)N1CCc2c(sc(NC(=O)c3ccc(S(=O)(=O)N(C)CC4CCCO4)cc3)c2C(N)=O)C1 (stereo not drawn)	17	-10	3	12	7	2	x	x
COC(=O)c1ccccc1NC(=O)N1c2ccccc2Sc2ccccc21	17	2	18	31	5	19	x	x
CC(=O)O[C@@H]1C[C@H]2C(C)(C)C(=O)C=C[C@]2(C)[C@H]2CC[C@@]3(C)[C@H](c4ccoc4)OC(=O)[C@H]4O[C@]43[C@@]21C	58*	19	-4	31	12	28	49*	77*
COc1ccc(N/C=C(\C#N)S(=O)(=O)c2ccc(Cl)cc2)c(OC)c1	14	4	-8	11	-7	0	x	x
CC(=O)NC(CCCN1C(=O)c2ccccc2C1=O)c1nnn(C)n1 (stereo not drawn)	19	2	12	10	5	2	x	x
CC(C)C(NCC(=O)Nc1ccccc1C(=O)NC1CC1)c1ccccc1 (stereo not drawn)	10	6	64	-3	2	10	x	x
O=C(O)c1ccc(CNC(=O)C23CC4CC(CC(C4)C2)C3)cc1	24	13	8	3	-1	-4	x	x
CCCCOc1ccc2ccccc2c1C=O	-155	-3	-31	-154	-59	0	x	x
COC(=O)COc1ccc(NC(=O)C(c2ccccc2)c2ccccc2)cc1	88*	-1	4	7	8	4	34	-10
Cc1ccc(C)c(S(=O)(=O)ON2C(=O)c3ccccc3C2=O)c1	68*	-13	65	56*	40	-8	57*	2
C[C@@H]1CC=C[C@H]2[C@H]1C(=O)N(Cc1ccccc1)[C@H]2c1ccc2ccccc2c1	44*	-17	-3	21	-27	42	8	52*
